Results filed as inconclusive are left out. Calls of active or inactive are those of the source. Calls come from the whole dose curve; as a rule, active = well fitted inhibition curve with a large enough effect; inconclusive = small, poorly fitted or top-dose-only effect; inactive = flat fitted curve, though single readings scatter.
Legend:
CRL-7250 = normal cell line; test: Cytotoxic Profiling of Annotated Libraries Using Quantitative High-Throughput Screening (AID 1296008); conditions: Five cell lines viability, CellTiter-Glo ATP luminescence, 48-72 h; max response: stronger effect = lower value; for max response: % is set by controls: 0 for no effect and ±100 for the full control effect
Summary of the method: (§1)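 Compounds were pin-transferred onto cells and incubated 48 or 72 hr at 37 degree Celsius, 95% humidity. CellTiter-Glo was added, plates sat 10 min at room temperature, then ATP-coupled luminescence was imaged as the viability read-out.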

HaCat [1] = test: as above; conditions: Five cell lines viability, CellTiter-Glo ATP luminescence, 48-72 h; max response: stronger effect = lower value
Summary of the method: as §1

KB-3-1 = test: as above; conditions: Five cell lines viability, CellTiter-Glo ATP luminescence, 48-72 h; max response: stronger effect = lower value
Summary of the method: as §1

NIH3T3 = test: as above; conditions: Five cell lines viability, CellTiter-Glo ATP luminescence, 48-72 h; max response: stronger effect = lower value
Summary of the method: as §1

HACAT [2] = test: qHTS assay to identify novel small-molecules to repurpose for Merkel cell carcinoma treatment (AID 1296009); conditions: MCC and control cell lines, CellTiter-Glo viability, 72 h; at 44.8 µM (top of the series) unless noted
Summary of the method: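 Luminescence from CellTiter-Glo, read 10 min after addition at room temperature, reported viability following a 72 hr, 37 degree celsius treatment with NPC or MIPE compounds in titration; values normalized to plate controls.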

Measured: max response
Note: nearly all actives have a fitted effect of over 60% in size.

COc1cc(/C=C2\CC[C@H]3COC[C@@H](c4cc(F)c(F)c(F)c4)N3C2=O)ccc1-n1cnc(C)c1
inactive: CRL-7250 3.12% | HaCat [1] | KB-3-1 | NIH3T3 | HACAT [2]

Cc1nc2cc(C(=O)NCc3ccccn3)nn2c(C)c1Cc1cccc(Cl)c1
inactive: CRL-7250 | HaCat [1] | KB-3-1 -9.98% | NIH3T3 3.03% | HACAT [2]

C=C1C(=O)O[C@@H]2[C@H]1CC[C@H](C)[C@]1(CCC(=O)O1)C2(C)O (stereo not given in full)
inactive: CRL-7250 -3% | HaCat [1] | KB-3-1 | NIH3T3 -19.6% | HACAT [2]

C=C(C)[C@@H]1CC[C@]2(C(=O)O)CC[C@]3(C(=O)O)[C@H](CCC4[C@@]5(C)CCC(=O)C(C)(C)C5CC[C@]43C)C12 (stereo not given in full)
inactive: CRL-7250 -13.3% | HaCat [1] | KB-3-1 4.42% | NIH3T3 -2.4% | HACAT [2] inactive [at 17.4 µM]

COc1ccc([C@H](Cc2ccncc2)c2ccccc2)cc1OC1CCCC1
inactive: CRL-7250 -5.35% | HaCat [1] | KB-3-1 -4.42% | NIH3T3 -22.8% | HACAT [2]

NC(=O)c1cccc2[nH]c(-c3ccc(C4CCCN4)cc3F)nc12 (stereo not given)
inactive: all assays above

O=S(=O)(Cc1ccccc1)Nc1ccc(-c2ccc3c(cnn3-c3ccc(F)cc3)c2)c(C(F)(F)F)c1
inactive: CRL-7250 -4.69% | HaCat [1] | KB-3-1 -15.9% | NIH3T3 -4.39% | HACAT [2]

NS(=O)(=O)c1ccc(NC(=O)Nc2ccc(F)cc2)cc1
inactive: CRL-7250 | HaCat [1] | KB-3-1 -12% | NIH3T3 2.88% | HACAT [2]

CC1(C)CCCC2(C)C1C(OC(=O)/C=C/C=C/C=O)C=C1COC(=O)C12O (stereo not given)
inactive: CRL-7250 -21.2% | HaCat [1] | KB-3-1 | NIH3T3 -7.98% | HACAT [2] inactive [at 17.4 µM]

O=C(Nc1cc(C(F)(F)F)ccc1N1CCCCC1)c1ccncc1
inactive: CRL-7250 -7.1% | HaCat [1] | KB-3-1 -6.53% | NIH3T3 1.75% | HACAT [2]

Cc1cc(NC(=O)NCCN2CCC(O)(Cc3ccccc3)CC2)c2ccccc2n1
inactive: CRL-7250 2.34% | HaCat [1] | KB-3-1 -1.93% | NIH3T3 | HACAT [2]

COC(=O)c1ccnc(-c2cc(C(=O)Nc3ccc(C4(N)CC4)cc3)ccn2)c1
inactive: CRL-7250 -5.77% | HaCat [1] | KB-3-1 -6.68% | NIH3T3 -5.19% | HACAT [2]

CCN(CC)C(=O)C(c1ccccc1)N1CCN(c2ccc(NC(=O)c3ccccc3-c3cccnc3)cc2F)CC1 (stereo not given)
inactive: CRL-7250 -1.45% | HaCat [1] | KB-3-1 | NIH3T3 | HACAT [2]

CC/C=C\CC1C(=O)C=CC1(CCCCC1CCC(=O)O1)OC(C)=O (stereo not given)
inactive: CRL-7250 | HaCat [1] | KB-3-1 4.62% | NIH3T3 4.76% | HACAT [2]

C/C=C/C1=CC2=C(CO1)C(=O)C(C)(OC(=O)c1c(C)cc(O)cc1OC)C(O)C2 (stereo not given)
inactive: CRL-7250 3.73% | HaCat [1] | KB-3-1 2.17% | NIH3T3 1.21% | HACAT [2]

CC1OC(=O)C[C@@H]2C(C(=O)O)=CO[C@@H](O[C@H]3O[C@H](CO)[C@@H](O)[C@H](O)[C@H]3O)[C@H]12 (stereo not given in full)
inactive: CRL-7250 -4.73% | HaCat [1] | KB-3-1 | NIH3T3 | HACAT [2]

Cc1cc2c(N3CCCC3)nc(N3CCCC3)nc2n1C
inactive: CRL-7250 1.58% | HaCat [1] | KB-3-1 -0.182% | NIH3T3 -2.11% | HACAT [2]

C=C1CCC[C@]2(C)CC/C(=C(/CO)C(=O)OC)C[C@@H]12
inactive: CRL-7250 -7.08% | HaCat [1] | KB-3-1 -2.83% | NIH3T3 2.53% | HACAT [2]

O=C(NCCCN1CCC2(CC1)OCc1ccccc12)[C@H]1CCCN1Cc1ccccc1
inactive: CRL-7250 | HaCat [1] | KB-3-1 -7.1% | NIH3T3 4.93% | HACAT [2]

COc1ccncc1C(=O)NC(=O)Nc1ccc(-c2ccccc2)c(C(F)(F)F)c1
inactive: CRL-7250 | HaCat [1] | KB-3-1 -11.2% | NIH3T3 3.25% | HACAT [2]

COC(=O)/C=C/C=C/C(=O)OC1C=C2COC(=O)C2(O)C2(C)CCCC(C)(C)C12 (stereo not given)
inactive: CRL-7250 | HaCat [1] | KB-3-1 4.64% | NIH3T3 -4.83% | HACAT [2] inactive [at 17.4 µM]

CC(C)(F)CC(NC(c1ccc(-c2ccc(S(C)(=O)=O)cc2)cc1)C(F)(F)F)C(=O)NC1(C#N)CC1 (stereo not given)
inactive: CRL-7250 -1.34% | HaCat [1] | KB-3-1 | NIH3T3 | HACAT [2]

Cc1cccc(N2CCN(C(=O)c3cc(S(=O)(=O)N(C)C)ccc3N3CCCC3)CC2)c1C
inactive: CRL-7250 -10.2% | HaCat [1] | KB-3-1 | NIH3T3 -5.43% | HACAT [2]

COc1ccc2cc(-c3cc(-c4cc(Cl)cc(Cl)c4)nn3C(C)c3ccc(C(=O)NCCC(=O)O)cc3)ccc2c1 (stereo not given)
inactive: CRL-7250 2.03% | HaCat [1] | KB-3-1 -23.8% | NIH3T3 | HACAT [2]

COc1cc(C(=O)NC(=S)Nc2cccc(NC(=O)c3ccccc3)c2)cc(OC)c1OC
inactive: CRL-7250 -13% | HaCat [1] | KB-3-1 6.94% | NIH3T3 4.46% | HACAT [2]

COc1ccc(S(=O)(=O)Nc2cc(Cl)cc(Cl)c2OC)cc1N1CCNCC1
inactive: CRL-7250 -0.811% | HaCat [1] | KB-3-1 -5.04% | NIH3T3 -3.81% | HACAT [2]

CC(=O)OC1CC(C)C2(CCC3(CC(=O)OC3O)O2)C2(C)CCCC(C)(C)C12 (stereo not given)
inactive: CRL-7250 | HaCat [1] | KB-3-1 0.411% | NIH3T3 0.0681% | HACAT [2] inactive [at 17.4 µM]

CC(C)CCCCC(=O)N[C@@H](CO)C(=O)N[C@@H](CC(C)C)C(=O)[C@@]1(CO)CO1
inactive: CRL-7250 -2.59% | HaCat [1] | KB-3-1 -12% | NIH3T3 -2.24% | HACAT [2]

C/C=C(/C=C(C)/C=C/C=C/C=C(\C)C(=O)C12OC1C(O)(CCO)NC2=O)C(=O)OC (stereo not given)
inactive: CRL-7250 -6.59% | HaCat [1] | KB-3-1 | NIH3T3 -1.05% | HACAT [2] inactive [at 17.4 µM]

O=C(O)c1ccc(S(=O)(=O)N(Cc2ccc(OC(F)(F)F)cc2)c2ncc(C(F)(F)F)cc2Cl)cc1
inactive: CRL-7250 -3.34% | HaCat [1] | KB-3-1 0.52% | NIH3T3 -0.0805% | HACAT [2]

CC(C)(C)NC(=O)[C@H]1CC[C@H]2[C@@H]3CC[C@H]4NC(=O)CC[C@]4(C)[C@H]3CC[C@]12C
inactive: CRL-7250 -10.4% | HaCat [1] | KB-3-1 -6.73% | NIH3T3 -8.88% | HACAT [2]

Fc1ccc(CN2CCC(Nc3ccc(C(F)(F)F)nn3)CC2)cc1F
inactive: CRL-7250 -3.28% | HaCat [1] | KB-3-1 -12.1% | NIH3T3 -5.8% | HACAT [2]

CC(C)Nc1nc(Nc2ccccc2)nc(-c2ccccc2)n1
inactive: CRL-7250 -10.5% | HaCat [1] | KB-3-1 -2.52% | NIH3T3 -18.6% | HACAT [2]

CCCN(CCc1ccsc1)C1CCc2c(O)cccc2C1 (stereo not given)
inactive: CRL-7250 4.38% | HaCat [1] | KB-3-1 0.967% | NIH3T3 | HACAT [2]

C[C@@H](NC(=O)C(=O)c1c[nH]c2ccc([N+](=O)[O-])cc12)c1ccccc1
inactive: CRL-7250 | HaCat [1] | KB-3-1 -11% | NIH3T3 3.7% | HACAT [2]

CNC(C)C(=O)NC(C(=O)N1CCCC1C(=O)Nc1snnc1-c1ccccc1)C1CCCCC1 (stereo not given)
inactive: CRL-7250 0.759% | HaCat [1] | KB-3-1 3.39% | NIH3T3 | HACAT [2]

O=C(Nc1ccn(Cc2ccc(O)cc2C(F)(F)F)n1)c1c(F)cccc1F
inactive: CRL-7250 -7.76% | HaCat [1] | KB-3-1 -23.9% | NIH3T3 | HACAT [2]

C=C(C(=O)OC)[C@@H]1CC=C2C=CC(=O)[C@H](C)[C@@]2(C)C1
inactive: CRL-7250 4.23% | HaCat [1] | KB-3-1 -5.91% | NIH3T3 | HACAT [2]

C=C1CC[C@@H]2[C@](C)(CO)[C@H](O)CC[C@@]2(C)[C@@H]1CC(O)C1=CCOC1=O (stereo not given in full)
inactive: CRL-7250 -6.08% | HaCat [1] | KB-3-1 | NIH3T3 | HACAT [2]

COC1=CC(=O)C=C(C)C12Oc1c(Cl)c(OC)cc(OC)c1C2=O (stereo not given)
inactive: CRL-7250 0.695% | HaCat [1] | KB-3-1 | NIH3T3 -3.2% | HACAT [2]

Cc1ccc(-c2ncc[nH]2)cc1NC(=O)c1ccc(OCc2ccccn2)cc1
inactive: CRL-7250 -5.69% | HaCat [1] | KB-3-1 -1.78% | NIH3T3 -1.84% | HACAT [2]

CCCN1CCC=C(c2cc(-c3ccc(C)cc3)no2)C1
inactive: CRL-7250 | HaCat [1] | KB-3-1 9.64% | NIH3T3 | HACAT [2]

Cc1cc(C)c(S(=O)(=O)n2cc(C)cc2C)c(C)c1
inactive: CRL-7250 -3.09% | HaCat [1] | KB-3-1 2.85% | NIH3T3 | HACAT [2]

CCCCC1CCC(c2nc(-c3ccncc3)no2)CC1 (stereo not given)
inactive: CRL-7250 -23.2% | HaCat [1] | KB-3-1 -26.8% | NIH3T3 -3.82% | HACAT [2]

O=c1cc(OCc2ccc(F)cc2)ccn1-c1ccc(OCCN2CCCC2)cc1
inactive: CRL-7250 -11.7% | HaCat [1] | KB-3-1 -29.6% | NIH3T3 -16.9% | HACAT [2]

CN(C)c1ccc(NC(=O)NS(=O)(=O)c2ccc(Cl)cc2)cc1
inactive: CRL-7250 -11.7% | HaCat [1] | KB-3-1 | NIH3T3 -5.53% | HACAT [2]

C/C=C/C=C/C(=O)O[C@@H]1C=C2COC(=O)[C@]2(O)[C@@]2(C)CCCC(C)(C)[C@H]12
inactive: CRL-7250 -1.83% | HaCat [1] | KB-3-1 0.722% | NIH3T3 | HACAT [2]

COc1ccc(CCO[C@@H]2O[C@H](CO[C@H]3OC[C@](O)(CO)[C@H]3O)[C@@H](OC(=O)/C=C/c3ccc(O)c(O)c3)[C@H](O[C@@H]3O[C@@H](C)[C@H](O)[C@@H](O)[C@H]3O)[C@H]2O)cc1OC
inactive: CRL-7250 -14.2% | HaCat [1] | KB-3-1 2.16% | NIH3T3 -1.58% | HACAT [2] inactive [at 17.4 µM]
